# Measurements from ChEMBL document CHEMBL4513143, “CO-ADD screening of University of Natural Resources and Life (Austria) compounds”.
# Measured potencies and affinities stand elsewhere.
# Legend:
# Staphylococcus aureus = conditions: Concentration 32 ug.mL-1; ASSAY_TEST Inhibition of Bacterial Growth; detection method Absorption (OD600); MEDIA CAMHB; plate type 384well; NBS; CORNING #3640; time 18 hr
# Escherichia coli = conditions: Concentration 32 ug.mL-1; ASSAY_TEST Inhibition of Bacterial Growth; detection method Absorption (OD600); MEDIA CAMHB; plate type 384well; NBS; CORNING #3640; time 18 hr
smiles,measurement,setting,value
[N-]=[N+]=NC[C@H]1OC(O)[C@@H](O)[C@@H]1O (some centres not stated),Inhibition,Staphylococcus aureus,29.31%
same,Inhibition,Escherichia coli,18.39%
